# Assay results reported in PubChem BioAssay (NCATS).
# “And” between values parts separate entries of the source, which are not always exact repeats. Equal values may be shown once. Records with an inconclusive call do not appear. The source made the active and inactive calls. Unless noted, the call rests on the fitted dose curve; in most records, active means well fitted curve in either direction with a large enough effect (not every such curve was filed as active); inconclusive means small, poorly fitted or top-dose-only effect, or another doubt; inactive means flat fitted curve, though single readings scatter.
# Key:
# [1] = target: Lysosomal acid glucosylceramidase (Homo sapiens) (UniProt P04062); experiment: Glucocerebrosidase-p2 (AID 348; in the data active means potency below about 10 µM; further: potency means the concentration at half of the fitted maximal effect); settings: purified GBA, blue fluorogenic substrate, 40 min
# Lysosomal acid glucosylceramidase (Homo sapiens), sequence (P04062 whole entry, looked up): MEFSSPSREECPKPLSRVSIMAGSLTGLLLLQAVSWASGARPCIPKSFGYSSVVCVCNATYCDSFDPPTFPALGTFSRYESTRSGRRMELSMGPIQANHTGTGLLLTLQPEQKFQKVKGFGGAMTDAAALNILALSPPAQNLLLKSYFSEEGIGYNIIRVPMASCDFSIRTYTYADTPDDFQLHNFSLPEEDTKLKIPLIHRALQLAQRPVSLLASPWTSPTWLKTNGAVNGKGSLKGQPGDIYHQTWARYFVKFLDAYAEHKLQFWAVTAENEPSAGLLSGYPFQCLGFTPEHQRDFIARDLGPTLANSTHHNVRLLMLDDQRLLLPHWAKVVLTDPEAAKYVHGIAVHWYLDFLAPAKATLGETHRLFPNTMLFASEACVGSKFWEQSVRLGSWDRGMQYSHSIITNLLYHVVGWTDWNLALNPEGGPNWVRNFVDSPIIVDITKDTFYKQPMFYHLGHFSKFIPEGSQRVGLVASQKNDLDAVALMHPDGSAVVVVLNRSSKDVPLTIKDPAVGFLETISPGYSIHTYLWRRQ
# Outline: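 Compounds titrated from 0.6 nM upwards against 0.2 nM enzyme in pH 5.9 citric acid/KH2PO4, taurocholate, tween-20; blue fluorogenic substrate 80 uM, 40 min room temperature, stopped and read Ex 365/Em 440 for AC50.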
# [2] = target: Cytochrome P450 1A2 (Homo sapiens) (UniProt P05177); experiment: p450-cyp1a2 (AID 410; calls by dose curve; further: potency means the concentration at half of the fitted maximal effect;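 on activity change, negative = inhibition: -100% = full effect of reference inhibitor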); settings: recombinant CYP1A2, luciferin-ME demethylation, luminescence; series mostly up to 57 µM
# Cytochrome P450 1A2 (Homo sapiens), sequence (P05177 whole entry, looked up): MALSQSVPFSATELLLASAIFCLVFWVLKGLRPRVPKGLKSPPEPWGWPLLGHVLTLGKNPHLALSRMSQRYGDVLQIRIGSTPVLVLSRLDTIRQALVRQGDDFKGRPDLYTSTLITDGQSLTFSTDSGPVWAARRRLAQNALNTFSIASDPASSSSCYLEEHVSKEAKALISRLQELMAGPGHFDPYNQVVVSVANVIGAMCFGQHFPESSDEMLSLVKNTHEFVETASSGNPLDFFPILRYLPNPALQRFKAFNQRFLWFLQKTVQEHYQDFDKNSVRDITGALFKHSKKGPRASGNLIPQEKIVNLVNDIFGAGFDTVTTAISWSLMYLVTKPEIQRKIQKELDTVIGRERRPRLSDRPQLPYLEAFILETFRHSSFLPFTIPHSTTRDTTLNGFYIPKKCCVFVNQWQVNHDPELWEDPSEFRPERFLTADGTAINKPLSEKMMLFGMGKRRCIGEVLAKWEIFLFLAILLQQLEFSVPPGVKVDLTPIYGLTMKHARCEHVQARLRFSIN
# Outline: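 Inhibition was calculated relative to 57 uM furafylline (full inhibition). The reaction used human CYP1A2 at 20nM with Luciferin-ME at its Km, 100uM, driven by an NADPH-regenerating system for 60 min at room temperature.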
# [3] = target: Glucocorticoid receptor (Homo sapiens) (UniProt P04150); experiment: GR-GFP Redistribution (AID 450;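 active means compounds whose dose series gives a full or clear partial fitted curve of increased nuclear translocation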; further: potency means the concentration at half of the fitted maximal effect); settings: U2OS GR-GFP nuclear translocation, laser cytometry, 2 h
# Glucocorticoid receptor (Homo sapiens), sequence (P04150 whole entry, looked up, the tested form may be a part): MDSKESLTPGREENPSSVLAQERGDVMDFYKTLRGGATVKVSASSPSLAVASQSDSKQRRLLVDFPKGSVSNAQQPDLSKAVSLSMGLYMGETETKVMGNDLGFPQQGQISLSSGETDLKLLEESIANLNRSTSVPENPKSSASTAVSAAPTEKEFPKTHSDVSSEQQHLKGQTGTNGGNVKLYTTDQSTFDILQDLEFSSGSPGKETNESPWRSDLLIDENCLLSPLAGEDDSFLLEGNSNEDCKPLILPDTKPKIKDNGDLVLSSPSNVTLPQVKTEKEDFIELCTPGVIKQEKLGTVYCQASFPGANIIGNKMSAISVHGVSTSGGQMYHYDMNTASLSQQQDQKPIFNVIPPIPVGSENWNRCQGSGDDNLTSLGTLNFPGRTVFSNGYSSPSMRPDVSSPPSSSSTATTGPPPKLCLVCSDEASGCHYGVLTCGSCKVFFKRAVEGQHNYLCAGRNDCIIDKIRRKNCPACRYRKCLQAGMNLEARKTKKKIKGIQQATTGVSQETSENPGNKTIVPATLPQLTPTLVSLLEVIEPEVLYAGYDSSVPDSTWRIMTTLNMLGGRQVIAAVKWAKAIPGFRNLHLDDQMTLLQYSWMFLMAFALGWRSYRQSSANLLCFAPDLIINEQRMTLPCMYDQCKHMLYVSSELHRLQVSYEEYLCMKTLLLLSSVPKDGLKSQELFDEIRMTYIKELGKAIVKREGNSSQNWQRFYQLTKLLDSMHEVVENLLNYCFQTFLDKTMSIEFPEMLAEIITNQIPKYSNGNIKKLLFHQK
# [4] = target: Glucocorticoid receptor (Homo sapiens) (UniProt P04150); experiment: GR-EFC Redistribution (AID 451; calls by dose curve; further: potency means the concentration at half of the fitted maximal effect); settings: CHO-K1 GR-EFC translocation, beta-gal luminescence, 2 h
# Outline: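 CHO-K1 cells expressing nuclear EA and GR-ED fragments of b-gal; compounds titrated up to 46 uM final, 2 h at 37 C. GR nuclear translocation read as complemented b-gal luminescence after 1 h RT detection.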
# [5] = target: Mitogen-activated protein kinase 10 (Mus musculus) (UniProt Q61831); experiment: JNK3 AlphaScreen Assay (AID 530); settings: JNK3 lysate, c-Jun phosphorylation; series mostly up to 57.1 µM;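 further: kinase came from lysate of stimulated human HepG2 cells; signal reports phosphorylation of biotinylated GST-cJun 1-79 at Ser73 with 10 µM ATP; on the % scale 0 is the no-effect control and ±100 the full control effect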
# Outline: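 qHTS format: compounds tested as titrations against IL-1beta/TNF-alpha-activated HepG2 lysate JNK3 with biotin-GST-cJun substrate and 10 uM ATP at room temperature. Loss of anti-phospho-cJun AlphaScreen signal indicates inhibition.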
# [6] = target: 3',5'-cyclic-AMP phosphodiesterase 4B (Homo sapiens) (UniProt Q07343); experiment: qHTS Assay for Inhibitors of PDE-IV (AID 607; active means well fitted activation curve with a large enough effect in the main read-out, with a control signal flat, not every such curve was filed as active; further: % of control where 0% means no effect); settings: HEK293 ACTOne CNG channel cells, membrane potential fluorescence; series mostly up to 22.9 µM
# 3',5'-cyclic-AMP phosphodiesterase 4B (Homo sapiens), sequence (Q07343 whole entry, looked up): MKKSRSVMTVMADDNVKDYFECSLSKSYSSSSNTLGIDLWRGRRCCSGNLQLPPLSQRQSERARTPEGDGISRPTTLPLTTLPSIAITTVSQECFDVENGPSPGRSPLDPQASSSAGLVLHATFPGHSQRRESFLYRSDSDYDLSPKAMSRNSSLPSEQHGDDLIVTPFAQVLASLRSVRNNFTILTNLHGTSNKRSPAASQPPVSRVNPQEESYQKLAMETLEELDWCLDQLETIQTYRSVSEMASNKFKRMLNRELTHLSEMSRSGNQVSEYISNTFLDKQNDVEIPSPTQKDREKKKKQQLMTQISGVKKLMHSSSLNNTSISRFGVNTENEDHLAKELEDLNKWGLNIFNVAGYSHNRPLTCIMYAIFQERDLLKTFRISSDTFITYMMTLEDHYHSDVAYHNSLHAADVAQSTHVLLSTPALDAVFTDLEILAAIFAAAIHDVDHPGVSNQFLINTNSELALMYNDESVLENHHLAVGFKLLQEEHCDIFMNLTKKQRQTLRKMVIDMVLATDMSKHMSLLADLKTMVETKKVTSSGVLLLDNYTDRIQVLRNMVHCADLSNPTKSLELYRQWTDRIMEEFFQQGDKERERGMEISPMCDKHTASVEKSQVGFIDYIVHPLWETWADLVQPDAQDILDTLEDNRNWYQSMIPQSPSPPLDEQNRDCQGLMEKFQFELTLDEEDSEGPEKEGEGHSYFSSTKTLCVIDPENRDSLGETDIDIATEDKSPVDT
# Outline: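 HEK293 ACTOne cells with CNG channel (1000/well), endogenous PDE4; membrane potential dye, compounds up to 22.9 uM final. Fluorescence Ex 535/Em 590; RO 20-1724 (100 uM final) as reference.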
# [7] = target: Cytochrome P450 3A4 (Homo sapiens) (UniProt P08684); experiment: qHTS Assay for Activators of Cytochrome P450 3A4 (AID 885; active means well fitted curve in the direction sought with a large enough effect; an effect the other way counts as inactive or inconclusive; further: nearly all actives have a fitted effect of over 65% in size); settings: recombinant CYP3A4, Luciferin-PPXE luminescence, 60 min; series mostly up to 57.1 µM
# Cytochrome P450 3A4 (Homo sapiens), sequence (P08684 whole entry, looked up): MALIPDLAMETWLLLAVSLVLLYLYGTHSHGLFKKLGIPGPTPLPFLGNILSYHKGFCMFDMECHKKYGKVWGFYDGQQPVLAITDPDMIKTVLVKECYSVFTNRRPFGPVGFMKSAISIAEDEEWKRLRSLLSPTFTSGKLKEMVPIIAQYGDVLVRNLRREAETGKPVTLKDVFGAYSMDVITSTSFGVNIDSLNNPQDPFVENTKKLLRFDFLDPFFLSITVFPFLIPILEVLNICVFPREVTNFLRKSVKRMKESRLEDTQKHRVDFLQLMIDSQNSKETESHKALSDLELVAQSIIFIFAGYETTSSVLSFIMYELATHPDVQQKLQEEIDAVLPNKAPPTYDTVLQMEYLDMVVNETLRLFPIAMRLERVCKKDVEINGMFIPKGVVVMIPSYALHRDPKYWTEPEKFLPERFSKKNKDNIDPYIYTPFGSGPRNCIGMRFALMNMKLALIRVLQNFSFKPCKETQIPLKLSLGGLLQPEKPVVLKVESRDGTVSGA
# Outline: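 Human CYP3A4 (20 nM) with Luciferin-PPXE at 25 uM (its KM) in 200 mM KPO4; 10 min compound preincubation, then NADPH regeneration and 60 min reaction at RT. Luciferin read by luminescence; normalized to 57 uM ketoconazole full inhibition.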
# [8] = qHTS Assay for Lipid Storage Modulators (AID 1519; calls by dose curve); settings: Drosophila S3 cells, BODIPY lipid droplet/cell ratio, laser cytometry, cells loaded with oleic acid
# Outline: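 Cells seeded at 5,000 per well were treated with compounds over a concentration series and loaded with oleic acid (400 uM, as added). Lipid droplet fluorescence (488 nm excitation, 500-530 nm channel) was read by laser-scanning cytometry and normalized to 20 uM Triacsin C.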
# [9] = AP1 Signaling Pathway (AID 357); settings: ME-180 AP-1-bla reporter, EGF-induced, beta-lactamase ratio, 5 h;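 further: ME-180 reporter cells stimulated with EGF at its EC50 level; on the % scale 0 is the no-effect control and ±100 the full control effect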
# Outline: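 Titration-series screen for positive or negative modulators of EC50 EGF-induced signaling in ME-180 cells carrying an AP-1-driven beta-lactamase reporter. After 5 hours at 37 degrees Celsius, CCF4 460nm/530nm emission ratio gave %Activity; AC50 values derived.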
# [10] = NFAT Signaling Pathway (AID 444); settings: Jurkat NFAT-bla M1, carbachol, beta-lactamase ratio, 5 h;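 further: carbachol stimulus at about its EC50 of 1 µM final; on the % scale 0 is the no-effect control and ±100 the full control effect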
# Outline: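 Jurkat cells with NFAT-driven β-lactamase reporter and co-expressed M1 receptor, stimulated with carbachol (final 1 uM, ~EC50), compound titration, 5 h at 37 °C. CCF4 loaded 1 h at RT; 460/530 nm ratio gave %activity and AC50.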
# [11] = Stat Signaling Pathway (AID 446); settings: ME-180 SIE beta-lactamase reporter, IL-6 stimulated, 5 h;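 further: ME-180 cervical cancer cells given 40 pM IL-6 alongside compound; SIE-controlled beta-lactamase reporter measured as 460/530 nm FRET emission ratio; on the % scale 0 is the no-effect control and ±100 the full control effect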
# Outline: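 ME-180 cells carrying a SIE-driven beta-lactamase reporter are stimulated with 40 pM IL-6 for 5 h at 37C in the presence of compound. The 460/530 nm FRET substrate ratio is read after 2.5 h at RT. Data are normalised to 300 pM IL-6 and to 125 nM JAK inhibitor controls.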
# [12] = target: Pyruvate kinase (Leishmania mexicana) (UniProt Q27686); experiment: qHTS Validation Assay for Inhibitors of Leishmania Mexicana Pyruvate Kinase (AID 945; active means well fitted curve in the direction sought with a large enough effect; an effect the other way counts as inactive or inconclusive;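 further: 0% = DMSO only neutral control wells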); settings: purified L. mexicana pyruvate kinase, enzyme activity, E451W mutant enzyme; series mostly up to 57.5 µM
# Pyruvate kinase (Leishmania mexicana), sequence (Q27686 2-499 E452W): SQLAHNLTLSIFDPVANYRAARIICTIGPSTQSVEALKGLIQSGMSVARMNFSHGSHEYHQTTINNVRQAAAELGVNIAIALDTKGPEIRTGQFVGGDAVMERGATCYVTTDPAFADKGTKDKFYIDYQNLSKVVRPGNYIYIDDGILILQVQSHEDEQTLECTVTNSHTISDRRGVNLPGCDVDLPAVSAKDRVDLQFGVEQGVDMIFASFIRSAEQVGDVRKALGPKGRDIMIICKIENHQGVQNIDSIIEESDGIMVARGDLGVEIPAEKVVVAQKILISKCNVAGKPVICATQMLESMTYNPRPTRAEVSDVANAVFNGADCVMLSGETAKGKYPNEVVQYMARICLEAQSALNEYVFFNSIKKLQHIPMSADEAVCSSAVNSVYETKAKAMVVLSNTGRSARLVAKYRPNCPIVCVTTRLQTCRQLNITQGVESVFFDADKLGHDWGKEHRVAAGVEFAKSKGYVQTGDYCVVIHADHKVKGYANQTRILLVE
# Outline: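 Compounds are tested as eight-point concentration series. Reactions contain 0.2 nM LmPYK E451W, 0.5 mM PEP, 0.1 mM ADP, 7 mM MgCl2 and 50 mM KCl at pH 7.2, run 1 h at room temperature, then read by PKLight luminescence.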
# [13] = target: Alpha-galactosidase A (Homo sapiens) (UniProt P06280); experiment: Counterscreen for Glucocerebrosidase Inhibitors: qHTS Assay for Human alpha-Galactosidase at pH 4.5 (AID 992; active means well fitted curve in the direction sought with a large enough effect; an effect the other way counts as inactive or inconclusive; further: 0% is about no effect); settings: purified enzyme, fluorogenic substrate; series mostly up to 76.9 µM
# Alpha-galactosidase A (Homo sapiens), sequence (P06280 whole entry, looked up): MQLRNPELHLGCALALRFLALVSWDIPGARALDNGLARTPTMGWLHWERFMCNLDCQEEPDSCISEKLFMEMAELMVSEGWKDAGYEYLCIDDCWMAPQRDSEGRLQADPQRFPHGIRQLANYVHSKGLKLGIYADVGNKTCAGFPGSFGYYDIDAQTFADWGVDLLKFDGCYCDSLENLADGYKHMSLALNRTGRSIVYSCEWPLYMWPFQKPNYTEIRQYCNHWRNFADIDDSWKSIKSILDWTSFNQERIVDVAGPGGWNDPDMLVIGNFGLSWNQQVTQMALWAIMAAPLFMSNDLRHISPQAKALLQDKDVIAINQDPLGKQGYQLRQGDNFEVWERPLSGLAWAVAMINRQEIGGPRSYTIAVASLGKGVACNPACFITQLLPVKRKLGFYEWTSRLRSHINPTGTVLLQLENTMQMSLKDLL
# Outline: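 Human enzyme (2 nM) with 80 uM 4-methylumbelliferyl alpha-D-galactopyranoside in 50 mM citric acid, 0.005% Tween-20, pH 4.5, 20 min at room temperature. Compounds 0.7 nM–77 uM; fluorescence Ex 365/Em 440 after pH 10 stop; AC50 from Hill fits.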
# [14] = target: alpha-glucosidase (Oryza sativa, rice) (UniProt Q653V4); experiment: Counterscreen for Glucocerebrosidase Inhibitors: qHTS Assay for Rice alpha-Glucosidase at pH 5.0 (AID 997; active means well fitted curve in the direction sought with a large enough effect; an effect the other way counts as inactive or inconclusive;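 further: 0% = full activity with enzyme and -100% = basal without enzyme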); settings: rice alpha-glucosidase enzyme activity; series mostly up to 76.9 µM
# Outline: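 Rice alpha-glucosidase (4 nM final) with 400 uM 4-methylumbelliferyl-alpha-D-glucopyranoside in citrate buffer pH 5.0, 20 min at room temperature, stopped at pH 10; fluorescence 365/440 nm, compounds 0.7 nM–77 uM, AC50 from Hill fits.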
# [15] = target: Ubiquitin carboxyl-terminal hydrolase 1 (Homo sapiens) (UniProt O94782); experiment: Inhibitors of USP1/UAF1: Pilot qHTS (AID 504865; active means well fitted curve in the direction sought with a large enough effect; an effect the other way counts as inactive or inconclusive;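 further: rhodamine fluorescence freed from ubiquitin-rhodamine substrate followed over time; top concentration of the series differs between compounds; on the % scale 0 is the no-effect control and ±100 the full control effect; nearly all actives have a fitted effect of over 35% in size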); settings: purified USP1/UAF1, Ub-rhodamine cleavage fluorescence; series mostly up to 54.9 µM
# Ubiquitin carboxyl-terminal hydrolase 1 (Homo sapiens), sequence (O94782 whole entry, looked up): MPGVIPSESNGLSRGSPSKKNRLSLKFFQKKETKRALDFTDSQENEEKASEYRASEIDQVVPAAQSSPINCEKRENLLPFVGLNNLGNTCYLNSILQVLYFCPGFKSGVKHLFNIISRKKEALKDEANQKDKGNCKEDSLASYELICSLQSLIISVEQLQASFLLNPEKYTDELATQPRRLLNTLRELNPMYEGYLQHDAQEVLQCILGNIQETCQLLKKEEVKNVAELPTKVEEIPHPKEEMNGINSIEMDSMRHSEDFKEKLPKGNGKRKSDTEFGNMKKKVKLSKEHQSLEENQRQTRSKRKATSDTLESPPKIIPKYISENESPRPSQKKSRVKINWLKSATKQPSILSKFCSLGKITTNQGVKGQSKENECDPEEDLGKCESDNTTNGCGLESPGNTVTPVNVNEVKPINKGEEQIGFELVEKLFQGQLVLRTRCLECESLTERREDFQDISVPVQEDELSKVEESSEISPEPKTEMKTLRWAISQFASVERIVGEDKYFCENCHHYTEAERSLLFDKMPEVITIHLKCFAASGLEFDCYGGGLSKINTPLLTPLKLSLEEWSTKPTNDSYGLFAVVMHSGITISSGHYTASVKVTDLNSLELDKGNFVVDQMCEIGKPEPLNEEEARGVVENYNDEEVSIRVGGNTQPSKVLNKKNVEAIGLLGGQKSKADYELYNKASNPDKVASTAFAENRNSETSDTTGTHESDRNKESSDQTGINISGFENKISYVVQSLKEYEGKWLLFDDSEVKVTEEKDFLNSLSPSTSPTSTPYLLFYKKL
# Outline: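 USP1/UAF1 complex at 1 nM preincubated 15 min at room temperature with compound, then Ub-Rho substrate added at 150 nM final. Fluorescence (480/540 nm) read kinetically in 50 mM HEPES pH 7.8, 0.5 mM EDTA, 1 mM TCEP, 0.1 mg/ml BSA, 0.01% Tween-20.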
# [16] = target: Guanine nucleotide-binding protein G(i) subunit alpha-1 (Homo sapiens) (UniProt P63096); experiment: qHTS Assay for Inhibitors of RGS12 GoLoco Motif Activity (Green Fluorophore) (AID 879; active means well fitted curve in the direction sought with a large enough effect; an effect the other way counts as inactive or inconclusive;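 further: 0% = labeled peptide with Gαi1 and full inhibition = labeled peptide alone without protein; negative values mean loss of peptide binding seen as reduced polarization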); settings: Galphai1/FITC-RGS12 GoLoco peptide, fluorescence polarization; series mostly up to 57.1 µM
# Outline: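 Fluorescence polarization assay: 50 nM Gαi1 with 10 nM FITC-labeled RGS12 GoLoco peptide in 10 mM Tris pH 7.5, 150 mM NaCl, 0.1 mM GDP, 0.05% NP40, 10 min at room temperature with compound.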
# [17] = qHTS profiling for inhibitors of Plasmodium falciparum proliferation (AID 504749; active means well fitted curve in the direction sought with a large enough effect; an effect the other way counts as inactive or inconclusive;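 further: 0% = DMSO vehicle and full inhibition = artemisinin control; nearly all actives have a fitted effect of over 60% in size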); settings: P. falciparum in erythrocytes, SYBR Green DNA, 72 h, at 28.7 µM (top of the series)
# Outline: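 Readout was DNA-dye fluorescence from lysed cultures, ex 485/em 535 nm. Parasitized red cells had grown 72 h with compound; data scaled between 0.29 uM artemisinin and DMSO wells and corrected using vehicle-only plates.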
# [18] = target: Cytochrome P450 3A4 (Homo sapiens) (UniProt P08684); experiment: qHTS Assay for Inhibitors and Substrates of Cytochrome P450 3A4 (AID 884; active means well fitted curve in the direction sought with a large enough effect; an effect the other way counts as inactive or inconclusive; further: nearly all actives have a fitted effect of over 50% in size; further: potency means the concentration at half of the fitted maximal effect); settings: recombinant CYP3A4, Luciferin-PPXE luminescence; series mostly up to 57.1 µM
# Outline: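 20 nM human CYP3A4 with 25 uM Luciferin-PPXE (at KM) in 200 mM KPO4, preincubated 10 min with compound; NADPH regeneration started a 60 min RT reaction. Luciferin detected by luminescence, normalized to 57 uM ketoconazole as full inhibition.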
# [19] = Confirmation and Secondary Assay for Modulators of Hemoglobin Beta Chain Splicing at IVS2 705 locus (AID 930; active means well fitted curve in the direction sought with a large enough effect; an effect the other way counts as inactive or inconclusive;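 further: HeLa cells stably expressing the EGFP-705 splicing reporter; GFP fluorescence per well restored by corrected splicing of the IVS2-705 intron in EGFP; % of control where 0% means no effect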); settings: HeLa EGFP-705 splicing reporter, GFP fluorescence, 48 h; series mostly up to 38.3 µM
# Outline: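 Fluorescence gain (488 nm laser, 500-520 nm PMT) reflects restored correct splicing of a mutant IVS2-705 intron inside EGFP in stably transfected HeLa cells after 2-day compound treatment.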
# [20] = measured here: cell count channel max response
# [21] = measured here: lipid channel max response
smiles,measurement,setting,value
COc1ccc(-c2nc3cnc(N4CCNCC4)nc3n(C3CC3)c2=O)cc1,Potency,[1],> 11.4 µM (inactive)
same,Potency,[2],6.31 µM (active)
same,Potency,[3],> 9.22 µM (inactive)
same,Potency,[4],> 46 µM (inactive)
same,Potency,[5],inactive
same,Potency,[6],inactive
same,Potency,[7],inactive
same,"activity change, negative = inhibition",[8]; at 57.5 µM (top of the series),0.741% (inactive)
same,max response,[8]; [20],4.22%
same,max response,[8]; [21],6.87%
COc1ccc([C@H]2Sc3ccccc3N(CCN(C)C)C(=O)[C@H]2OC(C)=O)cc1,"activity change, negative = inhibition",[9]; at 17.2 µM (top of the series),-10.4% (inactive)
same,"activity change, negative = inhibition",[9]; at 38 µM (top of the series),-3.25% (inactive)
same,Potency,[2],inactive
same,"activity change, negative = inhibition",[10]; at 17.2 µM (top of the series),-5.79% (inactive)
same,"activity change, negative = inhibition",[10]; at 38 µM (top of the series),-3.5% (inactive)
same,"activity, negative = inhibition",[11]; at 17.2 µM (top of the series),-1.38% (inactive)
same,"activity, negative = inhibition",[11]; at 38 µM (top of the series),7.22% (inactive)
same,Potency,[3],> 46 µM (inactive) and > 20.6 µM (inactive)
same,Potency,[4],> 46 µM (inactive) and > 20.6 µM (inactive)
same,Potency,[6],inactive
same,outcome,[12],inactive
same,outcome,[13],inactive
same,outcome,[14],inactive
same,"activity change, negative = inhibition",[8]; at 25.7 µM (top of the series),-1.07% (inactive)
same,max response,[8]; [20],7.03%
same,max response,[8]; [21],9.95%
same,Potency,[15],inactive
CCn1cc(C(=O)O)c(=O)c2cc(F)c(N3CCN[C@@H](C)C3)c(F)c21,"activity change, negative = inhibition",[9]; at 17.2 µM (top of the series),-0.628% (inactive)
same,"activity change, negative = inhibition",[9]; at 38 µM (top of the series),12.1% (inactive)
same,Potency,[2],inactive
same,"activity change, negative = inhibition",[10]; at 17.2 µM (top of the series),-8.67% (inactive)
same,"activity change, negative = inhibition",[10]; at 38 µM (top of the series),-2.78% (inactive)
same,"activity, negative = inhibition",[11]; at 17.2 µM (top of the series),9.73% (inactive)
same,"activity, negative = inhibition",[11]; at 38 µM (top of the series),26.7% (inactive)
same,Potency,[3],> 46 µM (inactive) and > 20.6 µM (inactive)
same,Potency,[4],> 46 µM (inactive) and > 20.6 µM (inactive)
same,Potency,[5],inactive
same,Potency,[6],inactive
same,Potency,[16],inactive
same,outcome,[12],inactive
same,outcome,[13],inactive
same,outcome,[14],inactive
same,"activity change, negative = inhibition",[8]; at 25.7 µM (top of the series),-0.691% (inactive)
same,max response,[8]; [20],-2.23%
same,max response,[8]; [21],-3.89%
same,Potency,[15],inactive
same,"activity, negative = inhibition",[17]; parasite line A,5.09% (inactive)
same,"activity, negative = inhibition",[17]; parasite line B,0.537% (inactive)
Cc1cccc(C)c1OC[C@H](C)N,"activity change, negative = inhibition",[9]; at 17.2 µM (top of the series),5.64% (inactive)
same,"activity change, negative = inhibition",[9]; at 38 µM (top of the series),1.06% (inactive)
same,Potency,[2],2.51 µM (active) and 398 nM (active)
same,"activity change, negative = inhibition",[10]; at 17.2 µM (top of the series),1.67% (inactive)
same,"activity change, negative = inhibition",[10]; at 38 µM (top of the series),15.4% (inactive)
same,"activity, negative = inhibition",[11]; at 17.2 µM (top of the series),3.2% (inactive)
same,"activity, negative = inhibition",[11]; at 38 µM (top of the series),-14.2% (inactive)
same,Potency,[5],inactive
same,Potency,[6],inactive
same,Potency,[16],inactive
same,Potency,[18],inactive
same,outcome,[12],inactive
same,outcome,[13],inactive
same,outcome,[14],inactive
same,"activity change, negative = inhibition",[8]; at 25.7 µM (top of the series),-0.862% (inactive)
same,max response,[8]; [20],-4.34%
same,max response,[8]; [21],-6.28%
same,Potency,[15],inactive
CN(C)c1ccc(-c2ccc3ncnc(NCc4ccccc4)c3c2)cc1,Potency,[1],> 11.4 µM (inactive)
same,Potency,[2],0.501 µM (active)
same,"activity, negative = inhibition",[11]; at 7.69 µM (top of the series) unless noted,-1.76% (inactive)
same,Potency,[3],> 46 µM (inactive)
same,Potency,[4],> 46 µM (inactive)
same,Potency,[6],inactive
same,Potency,[18],2.51 µM (active)
same,Potency,[7],inactive
same,outcome,[19],inactive
same,"activity change, negative = inhibition",[8]; at 57.5 µM (top of the series),2.65% (inactive)
same,max response,[8]; [20],-18.1%
same,max response,[8]; [21],-15.6%
